According to PMC12864922, “TDP-43 directly inhibits mRNA accumulation in neurites through modulation of mRNA stability”:
The full ranking holds about 9,900 sequences; the median of “r (bound/input frequency ratio)” is about 0.7, and the highest 2% start at about 6.5. This excerpt belongs to a sample that is enriched for the highest values.

B1: ENSMUSG00000061578.1047|Ksr2 (ssRNA)
RNA: GGGAGUUCUACAGUCCGACGAUCGCUUCGAUAUCCGCAUGCUACCUCUCCCUGGAGCUGGCAGCCAUGGUUGAUGGCUAUGGGAUACAAUGUGGAUCUUUAGAUGUGAAAGUCUGAUGACUCAAAUCAAAGUUUGGUUUUUCUUUUCUACUACUCUGAAGGAAAAUCUCAGCUUGGCUAUUUCUUCAUGUUUUAAAAAUGUCUUGACUUCUCUCAGCAACCAACUUCAGGUGCCAGGAUAUGAGAUGCUAAGGUUCAGGGGUGGUGGAGGUGAUUCUAUCCAGUGGCCAGCAAUACCCAAAAGCUCUUGCGGUCGCACUAGUGUGGAAUUCUCGGGUGUCAAGG
B2: ENSMUSG00000042529.394|Kcnj12 (ssRNA)
RNA: GGGAGUUCUACAGUCCGACGAUCGCUUCGAUAUCCGCAUGCUAUUGAGUCCCUGCCCUGCCCUGGUUAUGCAGGCUGUACGACGCAGUGUGCAUCAGUCUGAGGAGUCUGGUGGUAAGUAAGCCUCUGCAGCAGACCCUGUCGGAGGCCAUGGGGGCGUGUGUGUGUGUGUGUGUGUGUGUGUGUGUGUGUGUGUGUGUGUGUGUGUGUGAACAUGUGUGAGGGUGUGGAGGUCCCAGGGUGUGUGUAUGUGAAUGUCAGUGGCUUGGGUGCUGUGUGGAGAGAGAGAGAGAGAGAGAGAGAGCUCUUGCGGUCGCACUAGUGUGGAAUUCUCGGGUGUCAAGG
B3: ENSMUSG00000042529.396|Kcnj12 (ssRNA)
RNA: GGGAGUUCUACAGUCCGACGAUCGCUUCGAUAUCCGCAUGCUACCUGCCCUGGUUAUGCAGGCUGUACGACGCAGUGUGCAUCAGUCUGAGGAGUCUGGUGGUAAGUAAGCCUCUGCAGCAGACCCUGUCGGAGGCCAUGGGGGCGUGUGUGUGUGUGUGUGUGUGUGUGUGUGUGUGUGUGUGUGUGUGUGUGUGUGAACAUGUGUGAGGGUGUGGAGGUCCCAGGGUGUGUGUAUGUGAAUGUCAGUGGCUUGGGUGCUGUGUGGAGAGAGAGAGAGAGAGAGAGAGAGAGAGAGAGAGAGCUCUUGCGGUCGCACUAGUGUGGAAUUCUCGGGUGUCAAGG
B4: ENSMUSG00000042529.390|Kcnj12 (ssRNA)
RNA: GGGAGUUCUACAGUCCGACGAUCGCUUCGAUAUCCGCAUGCUAGGCCACAGACAUGAUCAGUCCGACUUGAGUCCCUGCCCUGCCCUGGUUAUGCAGGCUGUACGACGCAGUGUGCAUCAGUCUGAGGAGUCUGGUGGUAAGUAAGCCUCUGCAGCAGACCCUGUCGGAGGCCAUGGGGGCGUGUGUGUGUGUGUGUGUGUGUGUGUGUGUGUGUGUGUGUGUGUGUGUGUGUGAACAUGUGUGAGGGUGUGGAGGUCCCAGGGUGUGUGUAUGUGAAUGUCAGUGGCUUGGGUGCUGUGUGGCUCUUGCGGUCGCACUAGUGUGGAAUUCUCGGGUGUCAAGG
B5: ENSMUSG00000042529.392|Kcnj12|56:60;127:179;184:189;193:197;209:219;242:247 (ssRNA)
RNA: GGGAGUUCUACAGUCCGACGAUCGCUUCGAUAUCCGCAUGCUAGAUCAGUCCGACUUGAGUCCCUGCCCUGCCCUGGUUAUGCAGGCUGUACGACGCACACACCAUCAGUCUGAGGAGUCUGGUGGUAAGUAAGCCUCUGCAGCAGACCCUGUCGGAGGCCAUGGGGGCCACACACACACACACACACACACACACACACACACACACACACACACACACACAACAACACACAGGCACACGAGGUCCCAGGCACACACAUACUGAAUGUCAGUGGCUUGGGUGCACACACGAGAGAGAGAGAGCUCUUGCGGUCGCACUAGUGUGGAAUUCUCGGGUGUCAAGG
B6: ENSMUSG00000043670.183|Diras1 (ssRNA)
RNA: GGGAGUUCUACAGUCCGACGAUCGCUUCGAUAUCCGCAUGCUAGACAGAAUCUGAGCCUCUUUGCUGGUCAUGUGUACUCUGGAGACUGUCCCCCAUGUCUGCCCUGAGUUACGGAGCCCCUGUGGUAUCUGCGAGACUGUCCAGGAGACUUGAGUGGCUCCUGGGCCUGUGUCCCACCCAGAUGAGGGUGACUUAGAAUUCUGUGUUUAUGUGCCUGUGUGUGUGGAUGGGUGUGUGUCUGUCUUGGGAUGGGGUGUUCUUGCACCACUUUGUGUUCUUAGUGAGACCACAGUGUAAGUGGCCUCUUGCGGUCGCACUAGUGUGGAAUUCUCGGGUGUCAAGG
B7: ENSMUSG00000042529.389|Kcnj12 (ssRNA)
RNA: GGGAGUUCUACAGUCCGACGAUCGCUUCGAUAUCCGCAUGCUAGAUGCUGGCCACAGACAUGAUCAGUCCGACUUGAGUCCCUGCCCUGCCCUGGUUAUGCAGGCUGUACGACGCAGUGUGCAUCAGUCUGAGGAGUCUGGUGGUAAGUAAGCCUCUGCAGCAGACCCUGUCGGAGGCCAUGGGGGCGUGUGUGUGUGUGUGUGUGUGUGUGUGUGUGUGUGUGUGUGUGUGUGUGUGUGAACAUGUGUGAGGGUGUGGAGGUCCCAGGGUGUGUGUAUGUGAAUGUCAGUGGCUUGGGUGCUCUCUUGCGGUCGCACUAGUGUGGAAUUCUCGGGUGUCAAGG
B8: ENSMUSG00000042529.391|Kcnj12 (ssRNA)
RNA: GGGAGUUCUACAGUCCGACGAUCGCUUCGAUAUCCGCAUGCUAAGACAUGAUCAGUCCGACUUGAGUCCCUGCCCUGCCCUGGUUAUGCAGGCUGUACGACGCAGUGUGCAUCAGUCUGAGGAGUCUGGUGGUAAGUAAGCCUCUGCAGCAGACCCUGUCGGAGGCCAUGGGGGCGUGUGUGUGUGUGUGUGUGUGUGUGUGUGUGUGUGUGUGUGUGUGUGUGUGUGAACAUGUGUGAGGGUGUGGAGGUCCCAGGGUGUGUGUAUGUGAAUGUCAGUGGCUUGGGUGCUGUGUGGAGAGAGCUCUUGCGGUCGCACUAGUGUGGAAUUCUCGGGUGUCAAGG
B9: ENSMUSG00000042529.413|Kcnj12 (ssRNA)
RNA: GGGAGUUCUACAGUCCGACGAUCGCUUCGAUAUCCGCAUGCUAGUGUGUGUGUGUGUGUGUGUGUGUGUGUGUGUGUGUGUGUGUGUGUGUGUGUGAACAUGUGUGAGGGUGUGGAGGUCCCAGGGUGUGUGUAUGUGAAUGUCAGUGGCUUGGGUGCUGUGUGGAGAGAGAGAGAGAGAGAGAGAGAGAGAGAGAGAGAGAGAGAGAGAGAGAGCUGCACAGGAUGAAGCAGCUGCCCUGAGCCCAUCUGGUGCUGUGCACCUGGUCCUUGUCCAGCCGAGGGCCUGGGGGCAGAAGAACACCUCUUGCGGUCGCACUAGUGUGGAAUUCUCGGGUGUCAAGG
B10: ENSMUSG00000042529.395|Kcnj12 (ssRNA)
RNA: GGGAGUUCUACAGUCCGACGAUCGCUUCGAUAUCCGCAUGCUACCCUGCCCUGCCCUGGUUAUGCAGGCUGUACGACGCAGUGUGCAUCAGUCUGAGGAGUCUGGUGGUAAGUAAGCCUCUGCAGCAGACCCUGUCGGAGGCCAUGGGGGCGUGUGUGUGUGUGUGUGUGUGUGUGUGUGUGUGUGUGUGUGUGUGUGUGUGUGAACAUGUGUGAGGGUGUGGAGGUCCCAGGGUGUGUGUAUGUGAAUGUCAGUGGCUUGGGUGCUGUGUGGAGAGAGAGAGAGAGAGAGAGAGAGAGAGAGCUCUUGCGGUCGCACUAGUGUGGAAUUCUCGGGUGUCAAGG
B11: ENSMUSG00000042529.414|Kcnj12 (ssRNA)
RNA: GGGAGUUCUACAGUCCGACGAUCGCUUCGAUAUCCGCAUGCUAGUGUGUGUGUGUGUGUGUGUGUGUGUGUGUGUGUGUGUGUGUGUGUGAACAUGUGUGAGGGUGUGGAGGUCCCAGGGUGUGUGUAUGUGAAUGUCAGUGGCUUGGGUGCUGUGUGGAGAGAGAGAGAGAGAGAGAGAGAGAGAGAGAGAGAGAGAGAGAGAGAGAGCUGCACAGGAUGAAGCAGCUGCCCUGAGCCCAUCUGGUGCUGUGCACCUGGUCCUUGUCCAGCCGAGGGCCUGGGGGCAGAAGAACACACCAUACUCUUGCGGUCGCACUAGUGUGGAAUUCUCGGGUGUCAAGG

target: TDP-43 (Homo sapiens, UniProt Q13148 1-414); assay: RNA Bind-n-Seq with designed 260-mer pool; 25 mM Tris-HCl, 150 mM KCl, 3 mM MgCl2, BSA (printed 500 mg/mL), 20 units/mL SUPERase IN; pH not stated; 500 nM RNA pool, 1 h, 4 C; TDP-43 5, 50, 500 nM; high values mean tight binding; details: protein: recombinant; tags: SBP (GST cleaved off with PreScission; pGEX-GST-SBP)
Sequence (Q13148 whole entry): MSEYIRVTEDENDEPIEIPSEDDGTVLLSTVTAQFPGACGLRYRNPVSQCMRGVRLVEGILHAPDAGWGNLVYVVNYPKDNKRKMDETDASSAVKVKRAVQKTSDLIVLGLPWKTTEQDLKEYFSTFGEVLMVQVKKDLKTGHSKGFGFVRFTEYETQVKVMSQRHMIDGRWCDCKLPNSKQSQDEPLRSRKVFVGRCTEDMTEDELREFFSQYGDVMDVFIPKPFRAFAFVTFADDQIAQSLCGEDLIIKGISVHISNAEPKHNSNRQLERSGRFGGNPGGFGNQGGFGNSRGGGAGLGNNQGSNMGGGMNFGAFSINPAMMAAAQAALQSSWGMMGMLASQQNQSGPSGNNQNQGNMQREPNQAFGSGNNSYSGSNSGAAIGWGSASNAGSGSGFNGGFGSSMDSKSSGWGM
Summary of the method: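 The incubation lasted 1 h at 4 °C and used 500 nM of an in vitro-transcribed 260-nt 3′ UTR oligo pool with recombinant SBP-tagged TDP-43 at 5, 50 or 500 nM immobilized on streptavidin beads. It took place in 25 mM Tris-HCl, 150 mM KCl, 3 mM MgCl2, BSA and SUPERase IN. Bound RNA was washed, eluted with biotin, converted to cDNA, PCR-amplified and sequenced to give R, each oligo's normalized abundance in the bound sample divided by that in input. Two independent protein batches provided the duplicates.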

Q: For B1, which binding signal is on record?
A: 0.12 R (bound/input frequency ratio)

Q: Which binding signal does the source give for B2 here?
A: 5.55 R (bound/input frequency ratio)

Q: B3 was tested. Which binding signal did it give?
A: 7.9 R (bound/input frequency ratio)

Q: With B4 as the binder, how does the binding signal read?
A: 8.92 R (bound/input frequency ratio)

Q: How did the binding signal turn out when B5 was run?
A: 2.98 R (bound/input frequency ratio)

Q: With B6 as the binder, how does the binding signal read?
A: 5.8 R (bound/input frequency ratio)

Q: With B7 as the binder, how does the binding signal read?
A: 7.39 R (bound/input frequency ratio)

Q: Which binding signal does the source give for B8 here?
A: 10.1 R (bound/input frequency ratio)

Q: Which binding signal does the source give for B9 here?
A: 4.88 R (bound/input frequency ratio)

Q: How did the binding signal turn out when B10 was run?
A: 5.73 R (bound/input frequency ratio)

Q: For B11, which binding signal is on record?
A: 5.01 R (bound/input frequency ratio)
